# Inconclusive results are not listed. Where a call stands in place of a potency, no number is given. Calls of active or inactive are those of the source. Unless noted, calls come from the whole dose curve; as a rule, active = well fitted curve in the direction sought with a large enough effect in the repeat runs; inconclusive = weak or mixed curves; inactive = no such curve, though single readings can be large; an effect the other way counts as inactive or inconclusive.
# Columns and labels:
# [1] = target: Cytochrome P450 2C9 (Homo sapiens) (UniProt P11712); experiment: Cytochrome P450 family 2 subfamily C member 9 (CYP2C9) small molecule antagonists: luciferase biochemical (cell-free) qHTS assay (AID 1645842); note: nearly all actives have a fitted effect of over 55% in size; note: potency is the fitted concentration of half-maximal effect
# Procedure, shortened: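 Luminescence, after 20 min with luciferin detection reagent, reflected CYP2C9 turnover during a 1 h NADPH-driven reaction at 37C. Enzyme-substrate mix contained 0.4% bovine serum albumin and was preincubated with compound 10 min at room temperature.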
# [2] = Cytotoxicity counterscreen for inhibitors of SARS-CoV-2 cell entry (AID 1645845; calls by dose curve; note: nearly all actives have a fitted effect of over 50% in size); settings: outcome: dose series up to 57.1 µM unless noted
# Procedure, shortened: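 HEK293-ACE2 cells (Expi293F stably expressing human ACE2) seeded overnight, then compound for 1 h plus 48 h at 37C. Viability as ATP content by luminescence; normalized to wells with cells and media-only wells.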
# [3] = Primary qHTS to identify inhibitors of SARS-CoV-2 cell entry (AID 1645846; calls by dose curve; note: nearly all actives have a fitted effect of over 45% in size); settings: activity change, negative = inhibition: at 57.1 µM (top of the series) unless noted
# Procedure, shortened: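 HEK293-ACE2 (Expi293F, stable hACE2), 1500 cells/well, o/n 37C; cpd 23 nL pin, 1 h; MLV-PP w/ SARS-CoV-2-S (Wuhan-Hu-1, Δ19 C-term); 48 h 37C; Bright-Glo luminescence; normalized vs S-PP and bald PP.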
# [4] = Primary qHTS for inhibitors of nuclear receptor binding SET domain protein 2 (NSD2) in an isogenic RCH-ACV NSD2 p.E1099K mutant (9B) (AID 1645876; active = well fitted curve in the direction sought with a large enough effect; an effect the other way counts as inactive or inconclusive; note: nearly all actives have a fitted effect of over 70% in size)
# [5] = Primary qHTS for inhibitors of nuclear receptor binding SET domain protein 2 (NSD2) in an RCH-ACV wild type WT cells (2C) (AID 1645877; active = well fitted curve in the direction sought with a large enough effect; an effect the other way counts as inactive or inconclusive; note: nearly all actives have a fitted effect of over 70% in size)
# Sequence of Cytochrome P450 2C9 (Homo sapiens) (P11712 whole entry, looked up): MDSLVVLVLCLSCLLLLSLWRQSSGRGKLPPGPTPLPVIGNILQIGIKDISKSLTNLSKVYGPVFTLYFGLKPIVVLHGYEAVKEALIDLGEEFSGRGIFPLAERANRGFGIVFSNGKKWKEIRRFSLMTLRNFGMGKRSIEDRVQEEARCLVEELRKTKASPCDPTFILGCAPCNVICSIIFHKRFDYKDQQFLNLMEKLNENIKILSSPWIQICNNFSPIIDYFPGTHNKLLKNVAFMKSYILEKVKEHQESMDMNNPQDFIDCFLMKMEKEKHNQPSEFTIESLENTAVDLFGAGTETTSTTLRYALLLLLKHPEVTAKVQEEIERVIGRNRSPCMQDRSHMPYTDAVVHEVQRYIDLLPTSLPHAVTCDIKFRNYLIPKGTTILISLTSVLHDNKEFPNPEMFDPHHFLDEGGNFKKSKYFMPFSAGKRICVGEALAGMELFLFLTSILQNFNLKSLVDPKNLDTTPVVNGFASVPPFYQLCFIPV
smiles,measurement,setting,value
CCCCNCC(O)c1ccc(O)cc1 (centres undefined),Potency,[1],inactive
same,outcome,[2],inactive
same,Potency,[3],inactive
ClC1C(Cl)C(Cl)C(Cl)C(Cl)C1Cl (centres undefined),Potency,[1],inactive
same,outcome,[2],inactive
same,Potency,[3],inactive
CC(C)(C)c1cc(C(C)(C)C)c2c(c1)C(O)(C(F)(F)F)C(=O)O2 (centres undefined),Potency,[1],21.3 µM (active)
same,Potency,[4],inactive
same,Potency,[5],inactive
Cc1cccc(NC(=O)N[C@@H]2N=C(c3ccccc3)c3ccccc3N(C)C2=O)c1,Potency,[1],12 µM (active)
CC(C)(C)c1cc(O)ccc1O,Potency,[1],12 µM (active)
COC(=O)N1CCN(C(=O)Cc2ccc(Cl)c(Cl)c2)[C@@H](CN2CCCC2)C1,Potency,[1],inactive
same,Potency,[4],inactive
CN(C)CCc1c[nH]c2ccc(CN3CCN(C)S3(=O)=O)cc12,Potency,[1],inactive
same,Potency,[4],inactive
CC(Cc1ccccc1)NC=O (centres undefined),Potency,[1],inactive
Cc1cc(C(=O)CN2CCCC2)c(C)n1-c1ccc(F)cc1,Potency,[1],inactive
same,Potency,[4],inactive
same,Potency,[5],inactive
NCC(O)c1cccc(O)c1 (centres undefined),Potency,[1],inactive
same,outcome,[2],inactive
same,"activity change, negative = inhibition",[3],-19.3%
OCCCCC#Cc1cncc(OC[C@@H]2CCN2)c1,Potency,[1],inactive
same,Potency,[4],inactive
CCCC(C)C1(CC)C(=O)NC(=O)NC1=O (centres undefined),Potency,[1],inactive
CCNCC(O)c1cccc(O)c1 (centres undefined),Potency,[1],inactive
same,outcome,[2],inactive
same,"activity change, negative = inhibition",[3],-13.6%
COc1cc(C)[nH]c(=O)c1CNC(=O)c1c(C)n([C@H](C)C2CCOCC2)c2ccccc12,Potency,[1],13.5 µM (active)
same,outcome,[2],inactive
same,Potency,[4],inactive
CCc1[nH]c2ccc(OC)cc2c1CCN(C)C,Potency,[1],inactive
same,Potency,[4],inactive
same,Potency,[5],inactive
CCCCCCn1c(=O)c(C(=O)Nc2ccc(C(=O)OCCC)cc2)c(O)c2ccccc21,Potency,[1],inactive
same,outcome,[4],inactive [at 9.23 µM]
O=C(NC(=O)c1c(F)cccc1F)Nc1ccc(Cl)c(Oc2ncc(C(F)(F)F)cc2Cl)c1,Potency,[1],1.9 µM (active)
COc1cc(CCNCc2ccccc2O)c(OC)cc1C#N,Potency,[1],9.52 µM (active)
same,Potency,[4],inactive

# From PubChem BioAssay (NCATS)
